From the antibiotic and cytotoxicity screens of Wong et al. (2023) come the findings set out here.

Each structure is given as a SMILES string. About 3,300 (8.5%) of roughly 39,000 compounds were called active. Only a selection was taken, and actives are over-represented in it overall.

This test deals with HepG2. In words: cytotoxicity call (relative viability < 0.9). The note with it: 10 µM.
`C[C@@H]1CN([C@@H](C)CO)C(=O)c2cc(NS(=O)(=O)c3ccccc3)ccc2O[C@@H](C)CCCCO[C@H]1CN(C)Cc1ccc(C(=O)O)cc1`: the cytotoxicity call is “inactive”.

Consider `CNC[C@H]1Oc2ccc(NC(=O)Cn3cnnn3)cc2CC(=O)N([C@H](C)CO)C[C@@H]1C`, for which the cytotoxicity call was “inactive”.

For the compound `O=C(C[C@@H]1CC[C@@H]2[C@H](COC[C@@H](O)CN2Cc2cc(F)ccc2F)O1)N[C@@H]1CCN(Cc2ccccc2)C1`, the cytotoxicity call is “inactive”.

For `C[C@@H]1CN([C@H](C)CO)S(=O)(=O)c2ccc(C#Cc3cccc(F)c3)cc2O[C@@H]1CN(C)CC1CC1`, the cytotoxicity call is “inactive”.

In the case of `CN(C)CC(=O)N1CC(=O)N2[C@H](CO)[C@H](c3ccc(C#Cc4cccnc4)cc3)[C@@H]2C1`, the cytotoxicity call was “inactive”.

For `CC(C)N1C[C@H](CN(C)Cc2ccc(Oc3ccccc3)cc2)Oc2c(NC(=O)c3ccncc3)cccc2C1=O`, the cytotoxicity call was “inactive”.

As for `C[C@@H]1CCCCO[C@H](CN(C)S(=O)(=O)c2ccc(F)cc2)[C@H](C)CN([C@@H](C)CO)C(=O)c2cc(NC(=O)c3ccccc3)ccc2O1`, the cytotoxicity call was “inactive”.

In the case of `CNC[C@@H]1Oc2cc(C#CC(C)(C)O)ccc2S(=O)(=O)N([C@@H](C)CO)C[C@H]1C`, the cytotoxicity call is “inactive”.

In the case of `CCOC(=O)CN(C#N)c1nc(C)cc(C)n1`, the cytotoxicity call was “inactive”.

Take `C[C@@H]1CN([C@H](C)CO)C(=O)c2cc(NC(=O)CCCCCC(=O)Nc3ccccc3N)ccc2O[C@@H]1CN(C)Cc1ccc(Cl)c(Cl)c1`: the cytotoxicity call is “inactive”.

Turning to `CC(=O)c1ccc(F)c(Cl)c1`, the cytotoxicity call is “inactive”.

As to `C[C@@H]1CN([C@@H](C)CO)C(=O)c2cc(NS(=O)(=O)c3ccc(Cl)cc3)ccc2O[C@@H](C)CCCCO[C@H]1CN(C)CC1CCCCC1`, the cytotoxicity call was “inactive”.

As for `C[C@H]1CN([C@@H](C)CO)C(=O)Cc2cc(NC(=O)Nc3ccccc3)ccc2O[C@@H]1CN(C)Cc1ccc(C(F)(F)F)cc1`, the cytotoxicity call is “active”.

In the case of `COc1cccc(S(=O)(=O)Nc2ccc3c(c2)[C@@H]2C[C@H](CC(=O)N4CCCCC4)O[C@@H](CO)[C@@H]2O3)c1`, the cytotoxicity call was “inactive”.

As to `CCCNC(=O)N(C)C[C@H]1Oc2cc(C#Cc3ccccn3)ccc2S(=O)(=O)N([C@@H](C)CO)C[C@@H]1C`, the cytotoxicity call is “inactive”.

For `C[C@H](CO)N1C[C@H](C)[C@@H](CN(C)Cc2ccc(C(=O)Nc3ccccc3N)cc2)Oc2c(NC(=O)Nc3ccc4c(c3)OCO4)cccc2C1=O`, the cytotoxicity call was “inactive”.

In the case of `C[C@H](CO)N1C[C@H](C)[C@H](CN(C)Cc2ccc(-c3ccccc3)cc2)Oc2ccc(NC(=O)C3CCCCC3)cc2CC1=O`, the cytotoxicity call is “inactive”.

With `C[C@H]1CCCCO[C@@H](CN(C)Cc2ccccc2)[C@@H](C)CN([C@@H](C)CO)C(=O)c2cc(NC(=O)Nc3ccc(C(F)(F)F)cc3)ccc2O1`, the cytotoxicity call is “active”.

For the compound `C[C@@H]1CN([C@@H](C)CO)C(=O)c2cccc(NC(=O)Nc3ccc(F)cc3)c2O[C@H]1CN(C)Cc1ccc(-c2ccccc2)cc1`, the cytotoxicity call is “inactive”.

For `C[C@@H]1CCCCO[C@@H](CN(C)C(=O)Nc2ccccc2)[C@@H](C)CN([C@H](C)CO)C(=O)c2cc(NC(=O)Nc3cccc4ccccc34)ccc2O1`, the cytotoxicity call is “inactive”.

As to `C[C@@H]1CCCCO[C@@H](CN(C)S(=O)(=O)c2ccccc2)[C@@H](C)CN([C@H](C)CO)C(=O)c2cc(NC(=O)NC3CCCCC3)ccc2O1`, the cytotoxicity call is “inactive”.

For the compound `CO[C@@H]1CN(C)C(=O)c2cc(NS(C)(=O)=O)ccc2OC[C@H](C)N(C(=O)CN(C)C)C[C@@H]1C`, the cytotoxicity call is “inactive”.

Turning to `COc1ccc2c(c1OC)C(=O)OC2C1c2c(cc3c(c2OC)OCO3)CCN1C.Cl` (configuration not stated), the cytotoxicity call was “active”.

Take `Cc1cc(C(=O)Nc2cccc3c2O[C@@H](CN(C)S(=O)(=O)c2cccs2)[C@@H](C)CN([C@@H](C)CO)C3=O)n(C)n1`: the cytotoxicity call was “inactive”.

`COc1ccc(S(=O)(=O)N(C)C[C@H]2OCCCC[C@H](C)Oc3ccc(NC(=O)CCC(F)(F)F)cc3C(=O)N([C@@H](C)CO)C[C@@H]2C)cc1`: the cytotoxicity call is “inactive”.

As to `Cc1noc(C)c1S(=O)(=O)Nc1cccc2c1O[C@@H](CN(C)C(=O)Nc1ccccc1)[C@@H](C)CN([C@H](C)CO)C2=O`, the cytotoxicity call is “inactive”.

Take `Cc1ccc(S(=O)(=O)Nc2ccc3c(c2)C(=O)N([C@@H](C)CO)C[C@@H](C)[C@@H](CN(C)Cc2ccccc2)OCCCC[C@H](C)O3)cc1`: the cytotoxicity call is “inactive”.

In the case of `C[C@@H]1CCCCO[C@@H](CN(C)C(=O)CCC(F)(F)F)[C@@H](C)CN([C@H](C)CO)C(=O)c2cc(NC(=O)Nc3ccccc3)ccc2O1`, the cytotoxicity call was “inactive”.

As to `C[C@H](CO)N1C[C@H](C)[C@H](CN(C)C(=O)Nc2cccc3ccccc23)Oc2ccc(NC(=O)C3CCCCC3)cc2CC1=O`, the cytotoxicity call is “active”.

For the compound `Cc1ccc(S(=O)(=O)Nc2cccc3c2O[C@@H](CN(C)S(=O)(=O)c2ccccc2)[C@H](C)CN([C@@H](C)CO)C3=O)cc1`, the cytotoxicity call is “inactive”.

For the compound `COc1ccc2c3c([nH]c2c1)[C@H](CO)N(C[C@]13CCN(CC1)C(=O)c1ccccc1F)C(=O)Nc1ccc(cc1)F`, the cytotoxicity call was “inactive”.

For `C[C@@H]1CN([C@H](C)CO)C(=O)CCCn2nncc2CO[C@@H]1CN(C)S(=O)(=O)c1cccc(C#N)c1`, the cytotoxicity call was “inactive”.

Take `COc1ccc(S(=O)(=O)Nc2cccc3c2O[C@H](CN(C)Cc2ccc(Oc4ccccc4)cc2)[C@H](C)CN([C@@H](C)CO)C3=O)cc1`: the cytotoxicity call was “active”.

As for `Cn1cnc(CCNC(=O)C[C@H]2CC[C@H]3[C@@H](COC[C@H](O)CN3C(=O)C3CC3)O2)c1`, the cytotoxicity call was “inactive”.

As to `CCCNC(=O)N[C@H]1C=C[C@@H](CC(=O)N2CCN(C)CC2)O[C@@H]1CO`, the cytotoxicity call is “inactive”.

As for `C[C@H](CO)N1C[C@H](C)[C@H](CN(C)Cc2ccc(C(F)(F)F)cc2)Oc2ccc(NC(=O)Nc3cccc4ccccc34)cc2C1=O`, the cytotoxicity call is “active”.

Turning to `C[C@@H]1CN([C@@H](C)CO)C(=O)c2cc(NC(=O)Nc3ccc(F)cc3)ccc2O[C@@H](C)CCCCO[C@@H]1CN(C)Cc1ccc(C(F)(F)F)cc1`, the cytotoxicity call was “inactive”.

Regarding `C[C@H](CO)N1C[C@H](C)[C@@H](CN(C)C(=O)Nc2ccc(C(F)(F)F)cc2)OCCCC[C@H](C)Oc2ccc(NS(=O)(=O)c3ccc(Cl)cc3)cc2C1=O`, the cytotoxicity call was “active”.

Consider `C[C@@H]1CCCCO[C@H](CN(C)S(=O)(=O)c2cccs2)[C@@H](C)CN([C@@H](C)CO)C(=O)c2cc(NC(=O)NC3CCCCC3)ccc2O1`, for which the cytotoxicity call was “inactive”.

Take `C[C@@H]1CCCCO[C@@H](CN(C)Cc2ccncc2)[C@H](C)CN([C@H](C)CO)C(=O)c2cc(NC(=O)Nc3ccccc3)ccc2O1`: the cytotoxicity call was “inactive”.

Take `O=C(C[C@@H]1CC[C@H]2[C@@H](COC[C@@H](O)CN2S(=O)(=O)c2ccccc2F)O1)N1CCC(Cc2ccccc2)CC1`: the cytotoxicity call is “inactive”.

Turning to `COc1ccc(S(=O)(=O)Nc2ccc3c(c2)CC(=O)N([C@H](C)CO)C[C@@H](C)[C@@H](CN(C)C(=O)Nc2c(C)noc2C)O3)cc1`, the cytotoxicity call was “inactive”.

For the compound `Cc1ccc(S(=O)(=O)[N-]Cl)cc1.[Na+]`, the cytotoxicity call is “inactive”.

Take `C[C@@H]1CN([C@H](C)CO)S(=O)(=O)c2ccc(C#CC3CC3)cc2O[C@H]1CN(C)C(=O)Cc1ccncc1`: the cytotoxicity call was “inactive”.

For the compound `C[C@@H]1CN([C@H](C)CO)C(=O)c2cc(NS(=O)(=O)c3ccc(Cl)cc3)ccc2O[C@@H](C)CCCCO[C@H]1CN(C)Cc1ccc2c(c1)OCO2`, the cytotoxicity call was “inactive”.

On to `Cc1noc(C)c1S(=O)(=O)Nc1ccc2c(c1)C(=O)N([C@H](C)CO)C[C@@H](C)[C@H](CN(C)C(=O)Nc1ccc(C(F)(F)F)cc1)OCCCC[C@@H](C)O2`, for which the cytotoxicity call was “active”.

Turning to `C[C@@H]1CCCCO[C@@H](CN(C)C(=O)Nc2cccc3ccccc23)[C@@H](C)CN([C@H](C)CO)C(=O)c2cc(NC(=O)Nc3ccc(C(F)(F)F)cc3)ccc2O1`, the cytotoxicity call was “inactive”.

Regarding `O=C(N[C@@H]1CC[C@H](CCn2cc(C3(O)CCCC3)nn2)O[C@H]1CO)C1CCOCC1`, the cytotoxicity call is “inactive”.

On to `Cc1noc(C)c1S(=O)(=O)Nc1cccc2c1O[C@H](CN(C)C(=O)Nc1ccccc1)[C@H](C)CN([C@H](C)CO)C2=O`, for which the cytotoxicity call was “inactive”.

`COc1ccc(S(=O)(=O)Nc2ccc3c(c2)C(=O)N([C@@H](C)CO)C[C@@H](C)[C@H](CN(C)Cc2ccc(Cl)c(Cl)c2)O3)cc1`: the cytotoxicity call was “active”.

As to `C[C@@H]1CCCCO[C@@H](CN(C)Cc2ccncc2)[C@H](C)CN([C@@H](C)CO)C(=O)c2cc(NC(=O)Nc3ccccc3)ccc2O1`, the cytotoxicity call is “inactive”.

For `Nc1nc(Cl)nc2c1ncn2[C@@H]1O[C@H](CO)[C@@H](O)[C@H]1O`, the cytotoxicity call is “inactive”.

Take `Cc1ccc(S(=O)(=O)Nc2ccc3c(c2)C(=O)N([C@H](C)CO)C[C@@H](C)[C@@H](CN(C)C(=O)c2ccccc2)OCCCC[C@@H](C)O3)cc1`: the cytotoxicity call is “inactive”.

Turning to `C[C@@H]1CN([C@@H](C)CO)C(=O)Cc2cc(NC(=O)Nc3cccc4ccccc34)ccc2O[C@H]1CN(C)CC1CCCCC1`, the cytotoxicity call was “inactive”.

For `Cc1ccccc1S(=O)(=O)N1C[C@H](O)COC[C@H]2O[C@H](CC(=O)N3CCC(Cc4ccccc4)CC3)CC[C@@H]21`, the cytotoxicity call was “active”.

On to `C[C@@H]1CCCCO[C@@H](CN(C)S(=O)(=O)c2ccc(Cl)cc2)[C@@H](C)CN([C@@H](C)CO)C(=O)c2cc(NS(=O)(=O)c3ccc(Cl)cc3)ccc2O1`, for which the cytotoxicity call is “inactive”.

On to `CNC(=O)C(=O)NC[C@H]1OCCN1S(=O)(=O)c1ccccc1`, for which the cytotoxicity call is “inactive”.

For `C=CCNS(=O)(=O)c1cccc2nonc12`, the cytotoxicity call was “inactive”.

In the case of `CSC(=N)NCCC[C@@H](N)C(=O)O`, the cytotoxicity call is “inactive”.

With `C[C@H](CO)N1C[C@H](C)[C@H](CN(C)C(=O)C2CCC2)Oc2cc(C#Cc3ccncc3)ccc2S1(=O)=O`, the cytotoxicity call is “active”.

As for `COc1ccc(CN(C)C[C@H]2OCCCC[C@@H](C)Oc3ccc(NS(=O)(=O)c4ccc(C)cc4)cc3C(=O)N([C@@H](C)CO)C[C@@H]2C)cc1`, the cytotoxicity call is “inactive”.

Consider `COc1ccc([Si](C)(C)[C@H]2[C@H](CC(=O)N(CCO)Cc3ccccc3)O[C@@]3(C(=O)N(Cc4cccc(N5CCOC5=O)c4)c4ccccc43)[C@@H]2C)cc1`, for which the cytotoxicity call is “inactive”.
